Compounds without any hit were thinned out: in the full panel of roughly 83,000, 20% have a hit.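 Compound tested at a single concentration for 48 hours in 96-well plates; a percent growth value below 10 was scored as active.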 Values without a mark were called inactive. Calls of active or inactive are those of the source.

Common to all, as to experiment: NCI-60 one-dose screen, 48 h (100 = growth as untreated, 0 = no growth, -100 = all killed)
Holding throughout (conditions): 10 µM unless noted

Test [1] deals with HCT-15 colon.
Test [2] deals with HT29 colon.
Test [3] concerns SNB-75 CNS.
The test system of test [4] is U251 CNS.
For test [5], the system named is PC-3 prostate.
Test [6] has as its system UACC-62 melanoma.
The subject of test [7] is LOX IMVI melanoma.
Test [8] relates to SK-MEL-28 melanoma.
Test [9] relates to SK-MEL-5 melanoma.

Take `CCCOc1cc2ccccc2cc1C(=O)Nc1nc(NC)c2c(ccc3nccc32)[nH]1`: the growth in test [1] is -50% (active); in test [2] it was -73.1% (active); in test [3] it was -87.1% (active); in [4], -85.5% (active); in test [5], -51.5% (active); in [6], -77.3% (active). Besides, the growth in test [7] was -81% (active); in [8], -84.4% (active).
In the case of `N#Cc1cnn(-c2nc3c(Cl)cccc3s2)c1N`, the growth is 91.8% in test [1]; 84.8% in test [2]; 77.7% in [3]; 88% in test [4]; 90.8% in test [9]; 89.2% in [6]. Further, the growth in test [7] is 81.4%; in test [8], 102%.
Take `O=C(Cc1ccc(/C=C/C(=O)c2ncc[nH]2)cc1)Nc1ccccc1`: the growth is 12.9% in test [1]; 4.83% (active) in test [2]; 58.4% in [3]; 11.3% in test [4]; 57.1% in test [5]; 68.5% in test [6]. Besides, the figures for the growth in test [7] and in test [8] were 10.1% and 98.9%, respectively.
As for `CCOC(=O)c1sc2nc(-c3cccc(O)c3)nc(N3CCOCC3)c2c1C`, the growth was 43.7% in [1]; 98.2% in test [2]; 21.1% in [3]; 58.5% in test [4]; 52.7% in test [9]; 71.8% in [6]. The results for the growth in [7] and in test [8] were 57.3% and 63.7%, respectively.
In the case of `COc1cc2c(cc1-c1c(C)noc1C)ncc1nc(-c3ccccn3)n([C@H](C)COC(F)F)c12`, the growth in test [1] is 23.2%; in test [2], 24.2%; in [3], 34%; in test [4], 48.8%; in [5], 34%; in test [6], 23.9%. The growth is 20.9% in [7] and 67.3% in test [8].
For the compound `c1ccc(-c2cc3n4c(-c5ccccc5)nn(-c5ccccc5)c4cnc-3n2)cc1`, the growth in [1] was 86.2%; in [2], 44.3%; in test [3], -8.19% (active); in test [4], 26.4%; in test [9] it was 70.5%; in test [6] it was 45.7%. The results for the growth in test [7] and in [8] were 57.1% and 63.3%, respectively.
As for `CC/C=C\C/C=C\C[C@H]1C/C=C2/C(=O)C=C[C@@H]2C/C=C\CCC(=O)O1`, the growth in test [1] is 0.621% (active); in test [2], -40.5% (active); in test [3] it was 64%; in [4], -23.2% (active); in [5], 2.76% (active); in test [7] it was -59.7% (active).
For the compound `COc1cc(CNc2oc(-c3ccccc3)c(-c3ccccc3)c2C#N)cc(CN2CCN(C)CC2)c1O`, the growth in test [1] is -55.9% (active); in [2], 5.27% (active); in test [3], 52.4%; in test [5] it was 57.6%; in test [9] it was 49.8%; in test [6], 91.1%. For the same compound, the growth was -74.6% (active) in [7] and -38.4% (active) in [8].
For `O=C1c2cc3c(cc2-c2c1c1cc(F)c(F)cc1c(=O)n2CCCn1ccnc1)OCO3`, the growth in [1] is 4.66% (active); in [2], 3.52% (active); in test [3], 24.4%; in test [5], 9.43% (active); in [9], -74.9% (active); in test [6] it was -61.4% (active). The growth in test [7] was -20.4% (active); in test [8] it was 34.8%.
Turning to `Cc1c(/C=C/[N+](=O)[O-])ccc2c1[nH]c1ccccc12`, the growth was 81.3% in [1]; 96.5% in test [2]; 107% in [3]; 73.7% in [4]; 95.5% in [5]; 81% in test [6]. Also, the growth in [8] is 113%.
In the case of `O=C(O)c1ccc(N=CC(=O)c2ccc(-c3ccccc3)cc2)cc1`, the growth in [1] was 113%; in test [2], 103%; in test [3], 109%; in [4], 98.5%; in [5] it was 86.2%; in test [6] it was 93.5%. Also, the growth in test [7] and in [8] was 101% throughout.
`O=C(/C=C/c1ccc(C(F)(F)F)cc1)Nc1ccc(C=C2c3ccccc3C(=O)c3ccccc32)cc1`: the growth is 47.4% in test [1]; 46.5% in test [2]; 46.6% in test [3]; 33.8% in test [4]; 44.7% in test [9]; 52.2% in [6]. Moreover, the growth is 76.7% in test [7] and 60.2% in test [8].
On to `c1ccc(-c2c(-c3ccccc3)[n+](Cc3ccc4ccccc4c3)c(-c3ccc(-c4nc5ccccc5s4)cc3)n2Cc2ccc3ccccc3c2)cc1`, for which the growth in [1] was -91.5% (active); in test [2], -85.5% (active); in [3], -78.8% (active); in [5], -88.8% (active); in test [9], -98.3% (active); in [6], -75.2% (active). For the same compound, the growth in test [7] is -98.3% (active); in test [8] it was -88.3% (active).
For the compound `CN1CCN(c2nc(NCCCNc3ccnc4cc(Cl)ccc34)c3ccccc3n2)CC1`, the growth is 52.7% in test [1]; 6.44% (active) in test [2]; 79.6% in test [3]; 2% (active) in [4]; 43.4% in [5]; -65.7% (active) in test [6]. Also, the growth in [7] was -43.8% (active); in [8] it was -48.5% (active).
Consider `COc1ccc(C(=O)c2sc3nc4c(c(-c5cccnc5)c3c2N)CCCC4)cc1OC`, for which the growth was 72.8% in test [1]; 74.3% in test [2]; 56.4% in [3]; 70.2% in test [4]; 59.6% in test [9]; 87.6% in [6]. Besides, the growth in test [7] is 70.2%; in test [8] it was 77.9%.
For the compound `COc1cccc(-c2nc(SCC(=O)Nc3ccc(C(=O)/C=C/c4ccc(OC)c(OC)c4)cc3)[nH]c(=O)c2C#N)c1`, the growth in test [1] is 83.6%; in [2] it was 102%; in test [3], 71.8%; in test [4], 85.3%; in test [5], 100%; in test [7] it was 81.4%.

The record behind these values is PubChem BioAssay (NCI).
